“And” between values parts separate entries of the source, which are not always exact repeats. Equal values may be shown once. Among all 5,500 compounds or so, about 2,000 (36%) were called active. Inconclusive results (about 18%) are left out. Cut-off read from the data, not from the text of the source: active = normalized growth mostly below about 0.91 (no sharp cut-off); inconclusive = no clear call, values can overlap the other calls; inactive = mostly above about 0.92. Some of the results follow.
Test: chemical genetic growth profiling, strain panel (AID 1159580);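 note: tested at 20 µM; growth read once vehicle control cultures reached saturation at 30 °C; 1 = growth at the plate median or of vehicle wells; lower values mean less growth of the strain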
Conditions: growth OD

Measured: normalized growth

NCCCCC(=O)O
inactive: S. cerevisiae deletion strains, locus YKL009W, strain mrt4, stronger effect = lower value 1.01 | S. cerevisiae deletion strains, locus YKL068W, stronger effect = lower value 1 | S. cerevisiae deletion strains, locus YKL085W, strain MDH1 (second series), stronger effect = lower value 1.04 | S. cerevisiae deletion strains, locus YKL085W, strain MDH1, stronger effect = lower value 1.04 | S. cerevisiae deletion strains, locus YKL160W, strain elf1, stronger effect = lower value 1.03 | S. cerevisiae deletion strains, locus YKL190W, strain CNB1, stronger effect = lower value 1.02 | S. cerevisiae deletion strains, locus YKR001C, strain vps1, stronger effect = lower value 0.996 | S. cerevisiae deletion strains, locus YKR026C, strain gcn3, stronger effect = lower value 1.02 | S. cerevisiae deletion strains, locus YKR091W, strain srl3, stronger effect = lower value 1.02 | S. cerevisiae deletion strains, locus YLL001W, strain dnm1, stronger effect = lower value 1.01 | S. cerevisiae deletion strains, locus YLL026W, stronger effect = lower value 1.01 | S. cerevisiae deletion strains, locus YLL041C, strain sdh2, stronger effect = lower value 1.01 | S. cerevisiae deletion strains, locus YLR027C, strain aat2, stronger effect = lower value 1.02 | S. cerevisiae deletion strains, locus YLR039C, strain RIC1, stronger effect = lower value 1.06 | S. cerevisiae deletion strains, locus YLR058C, strain SHM2, stronger effect = lower value 1.03 | S. cerevisiae deletion strains, locus YLR102C, strain apc9, stronger effect = lower value 0.999 | S. cerevisiae deletion strains, locus YLR113W, strain HOG1, stronger effect = lower value 1 | S. cerevisiae deletion strains, locus YLR221C, strain rsa3, stronger effect = lower value 1 | S. cerevisiae deletion strains, locus YLR258W, strain gsy2, stronger effect = lower value 1.02 | S. cerevisiae deletion strains, locus YLR262C, strain YPT6 (second series), stronger effect = lower value 1.03 | S. cerevisiae deletion strains, locus YLR262C, strain YPT6, stronger effect = lower value 1.09 | S. cerevisiae deletion strains, locus YLR268W, strain sec22, stronger effect = lower value 1 | S. cerevisiae deletion strains, locus YLR320W, strain mms22, stronger effect = lower value 1.03 | S. cerevisiae deletion strains, locus YLR330W, strain CHS5, stronger effect = lower value 1.02 | S. cerevisiae deletion strains, locus YLR342W, strain FKS1 (second series), stronger effect = lower value 1.01 | S. cerevisiae deletion strains, locus YLR342W, strain FKS1, stronger effect = lower value 1.02 | S. cerevisiae deletion strains, locus YLR357W, strain rsc2, stronger effect = lower value 1.04 | S. cerevisiae deletion strains, locus YLR370C, strain arc18, stronger effect = lower value 1.02 | S. cerevisiae deletion strains, locus YLR371W, strain rom2, stronger effect = lower value 0.995 | S. cerevisiae deletion strains, locus YLR384C, strain iki3, stronger effect = lower value 1.03 | S. cerevisiae deletion strains, locus YLR418C, strain cdc73, stronger effect = lower value 1.02 | S. cerevisiae deletion strains, locus YML016C, strain PPZ1, stronger effect = lower value 1.03 | S. cerevisiae deletion strains, locus YML032C, strain rad52, stronger effect = lower value 0.979 | S. cerevisiae deletion strains, locus YML120C, strain ndi1, stronger effect = lower value 1.01 | S. cerevisiae deletion strains, locus YML124C, strain tub3, stronger effect = lower value 0.987 | S. cerevisiae deletion strains, locus YMR058W, strain fet3, stronger effect = lower value 1.02 | S. cerevisiae deletion strains, locus YMR078C, strain ctf18, stronger effect = lower value 0.983 | S. cerevisiae deletion strains, locus YMR125W, strain sto1, stronger effect = lower value 1 | S. cerevisiae deletion strains, locus YMR129W, stronger effect = lower value 1.02 | S. cerevisiae deletion strains, locus YMR205C, strain PFK2, stronger effect = lower value 1.03 | S. cerevisiae deletion strains, locus YMR223W, strain ubp8, stronger effect = lower value 0.976 | S. cerevisiae deletion strains, locus YMR231W, strain pep5, stronger effect = lower value 1.01 | S. cerevisiae deletion strains, locus YMR263W, strain SAP30, stronger effect = lower value 1.03 | S. cerevisiae deletion strains, locus YMR307W, strain GAS1, stronger effect = lower value 1.04 | S. cerevisiae deletion strains, locus YNL067W, strain RPL9B, stronger effect = lower value 1.04 | S. cerevisiae deletion strains, locus YNL071W, strain lat1, stronger effect = lower value 1.01 | S. cerevisiae deletion strains, locus YNL128W, strain TEP1, stronger effect = lower value 1.02 and 1.01 | S. cerevisiae deletion strains, locus YNL153C, strain GIM3, stronger effect = lower value 1.02 | S. cerevisiae deletion strains, locus YNL175C, strain NOP13, stronger effect = lower value 1.03 | S. cerevisiae deletion strains, locus YNL183C, strain NPR1, stronger effect = lower value 0.894 | S. cerevisiae deletion strains, locus YNL197C, strain WHI3, stronger effect = lower value 1.01 | S. cerevisiae deletion strains, locus YNL209W, strain ssb2, stronger effect = lower value 1.02 | S. cerevisiae deletion strains, locus YNL224C, strain SQS1, stronger effect = lower value 1 | S. cerevisiae deletion strains, locus YNL233W, strain BNI4, stronger effect = lower value 1.03 | S. cerevisiae deletion strains, locus YNL248C, strain rpa49, stronger effect = lower value 1.01 | S. cerevisiae deletion strains, locus YNL250W, strain rad50, stronger effect = lower value 1 | S. cerevisiae deletion strains, locus YNL271C, strain bni1, stronger effect = lower value 0.99 | S. cerevisiae deletion strains, locus YNL298W, strain CLA4, stronger effect = lower value 0.99 | S. cerevisiae deletion strains, locus YNL307C, strain MCK1, stronger effect = lower value 0.987 | S. cerevisiae deletion strains, locus YNL322C, strain KRE1 (second series), stronger effect = lower value 1.02 | S. cerevisiae deletion strains, locus YNL322C, strain KRE1, stronger effect = lower value 1.02 | S. cerevisiae deletion strains, locus YNR049C, strain mso1, stronger effect = lower value 1.01 | S. cerevisiae deletion strains, locus YNR052C, strain pop2, stronger effect = lower value 0.993 | S. cerevisiae deletion strains, locus YOL006C, strain TOP1, stronger effect = lower value 1.08 | S. cerevisiae deletion strains, locus YOL012C, strain htz1 0.929 | S. cerevisiae deletion strains, locus YOL147C, strain pex11, stronger effect = lower value 0.99 | S. cerevisiae deletion strains, locus YOR001W, strain rrp6, stronger effect = lower value 1.03 | S. cerevisiae deletion strains, locus YOR061W, strain CKA2, stronger effect = lower value 1.02 | S. cerevisiae deletion strains, locus YOR069W, strain VPS5, stronger effect = lower value 1.01 | S. cerevisiae deletion strains, locus YOR070C, strain gyp1, stronger effect = lower value 1.02 | S. cerevisiae deletion strains, locus YOR080W, strain dia2, stronger effect = lower value 1.02 | S. cerevisiae deletion strains, locus YOR083W, strain WHI5 (second series), stronger effect = lower value 1.05 | S. cerevisiae deletion strains, locus YOR083W, strain WHI5, stronger effect = lower value 1.02 | S. cerevisiae deletion strains, locus YOR106W, strain vam3, stronger effect = lower value 1.02 | S. cerevisiae deletion strains, locus YOR136W, strain idh2, stronger effect = lower value 0.982 | S. cerevisiae deletion strains, locus YOR144C, strain elg1, stronger effect = lower value 0.999 | S. cerevisiae deletion strains, locus YOR184W, strain ser1, stronger effect = lower value 0.984 | S. cerevisiae deletion strains, locus YOR231W, strain MKK1, stronger effect = lower value 0.988 | S. cerevisiae deletion strains, locus YOR265W, strain rbl2, stronger effect = lower value 1.02 | S. cerevisiae deletion strains, locus YOR270C, strain vph1, stronger effect = lower value 1.05 | S. cerevisiae deletion strains, locus YOR290C, strain snf2, stronger effect = lower value 1.01 | S. cerevisiae deletion strains, locus YOR316C, strain cot1, stronger effect = lower value 0.992 | S. cerevisiae deletion strains, locus YPL051W, strain arl3, stronger effect = lower value 1.01 | S. cerevisiae deletion strains, locus YPL055C, strain LGE1, stronger effect = lower value 1.05 and 0.99 | S. cerevisiae deletion strains, locus YPL078C, strain atp4, stronger effect = lower value 1.03 | S. cerevisiae deletion strains, locus YPL106C, strain sse1, stronger effect = lower value 1.03 | S. cerevisiae deletion strains, locus YPL240C, strain hsp82, stronger effect = lower value 1.01 | S. cerevisiae deletion strains, locus YPL241C, strain CIN2, stronger effect = lower value 0.963 | S. cerevisiae deletion strains, locus YPL256C, strain CLN2, stronger effect = lower value 0.965 | S. cerevisiae deletion strains, locus YPR119W, strain clb2, stronger effect = lower value 0.989 | S. cerevisiae deletion strains, locus YPR141C, strain kar3, stronger effect = lower value 0.98 | S. cerevisiae deletion strains, locus YPR163C, strain tif3, stronger effect = lower value 0.982 | S. cerevisiae deletion strains, locus YPR167C, strain met16, stronger effect = lower value 0.989 | S. cerevisiae deletion strains, strain wtn01, stronger effect = lower value 1 | S. cerevisiae strains, strain wild type, stronger effect = lower value 1.01

Source: PubChem BioAssay AID1159580 (chemical genetic matrix, 2015)
